A number with no mark means an inactive call. The source made the active and inactive calls. Calls follow the shape of the dose curve; as a rule, active = well fitted curve in the direction sought with a large enough effect in the repeat runs; inconclusive = weak or mixed curves; inactive = flat fitted curve, though single readings scatter. Positions of bridges follow the written chain, without caps; N, C: chain ends. Non-standard residues stand in square brackets, D forms with d. Residues, ends and D or L forms follow the SMILES beside them. *: point of attachment. X2 = CC[C@H](C)CCCCC(=O)*; Dab = NCC[C@H](N)C(=O)O
Experiment: qHTS assay to test for compound auto fluorescence at 460 nm (blue) in HEK293 cells (AID 720678)
Settings: blue autofluorescence 405/460 nm; series mostly up to 46 µM; fluorescence, % of triamterene: at the top concentration
In short: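 Measured: blue fluorescence (Ex 405/Em 460 nm) of compound-treated HEK293 cells, incubated overnight at 37C with 5% CO2 and scaled to triamterene equivalents.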
For C[C@]12C=CC(=O)N[C@@H]1CC[C@@H]1[C@@H]2CC[C@]2(C)[C@@H](C(=O)Nc3cc(C(F)(F)F)ccc3C(F)(F)F)CC[C@@H]12, the “fluorescence, % of triamterene” value was 0.0062%. With COc1ccc(C(=O)CCC(=O)O)c2ccccc12 the “fluorescence, % of triamterene” value was -0.0247%. For COc1ccc2cc([C@H](C)CO)ccc2c1, the “fluorescence, % of triamterene” value was -0.174%. For Cn1c(=O)c2c(ncn2CCOC(=O)C(C)(C)Oc2ccc(Cl)cc2)n(C)c1=O, the “fluorescence, % of triamterene” value was -0.149%. In the case of CCCCCC(O)/C=C/C=O (centres undefined), the “fluorescence, % of triamterene” value is reported as 0.0017%. In the case of CCC(C)[C@H]1O[C@]2(C=C[C@@H]1C)C[C@@H]1C[C@@H](C/C=C(\C)[C@@H](O[C@H]3C[C@H](OC)[C@@H](O[C@H]4C[C@H](OC)[C@H](NC(C)=O)[C@H](C)O4)[C@H](C)O3)[C@@H](C)/C=C/C=C3\CO[C@@H]4[C@H](O)C(C)=C[C@@H](C(=O)O1)[C@]34O)O2 (some centres undefined), the Potency is reported as “inactive”. In the case of CC1(C)N=C(N)N=C(N)N1c1ccc(Cl)cc1, the “fluorescence, % of triamterene” value is reported as -0.0142%. With CN(C)C(=O)CCSC(SCCC(=O)O)c1cccc(/C=C/c2ccc3ccc(Cl)cc3n2)c1 (centres undefined) the “fluorescence, % of triamterene” value was -0.134%. With C[C@H](CCCC(C)(C)O)[C@H]1CC[C@H]2[C@@H]3CC=C4C[C@@H](O)CC[C@]4(C)[C@H]3CC[C@]12C the “fluorescence, % of triamterene” value was -0.0005%. For CNC(=O)c1c(I)c(C(=O)NCC(=O)Nc2c(I)c(C(=O)O)c(I)c(C(=O)NCCO)c2I)c(I)c(N(C)C(C)=O)c1I, the “fluorescence, % of triamterene” value was -0.279%. In the case of C=C1CC[C@@H]2[C@](C)(CO)[C@H](O)CC[C@@]2(C)[C@@H]1C/C=C1/C(=O)OC[C@H]1O, the “fluorescence, % of triamterene” value is reported as -0.259%. In the case of C[C@H](CSC(=O)c1ccccc1)C(=O)N1C[C@@H](Sc2ccccc2)C[C@H]1C(=O)O, the “fluorescence, % of triamterene” value is reported as 0.0492%. With C=C[C@]1(C)C[C@@H](OC(=O)CSCCN(CC)CC)[C@]2(C)[C@H](C)CC[C@]3(CCC(=O)[C@H]32)[C@@H](C)[C@@H]1O the “fluorescence, % of triamterene” value was 0.521%. For O=C(O)C1=C(CSc2nnnn2CS(=O)(=O)O)CS[C@@H]2[C@H](NC(=O)[C@H](O)c3ccccc3)C(=O)N12, the “fluorescence, % of triamterene” value was 0.953%. For COc1cc(/C=C/C(=O)N2CCN(CC(=O)N3CCCC3)CC2)cc(OC)c1OC, the “fluorescence, % of triamterene” value was -0.0918%. For CCOC(=O)c1c[nH]c2cc(OCC(C)C)c(OCC(C)C)cc2c1=O, the “fluorescence, % of triamterene” value was 0.0441%. In the case of CCCCCCCCCCCCCCCCCCCCCCO, the “fluorescence, % of triamterene” value is reported as -0.0871%. In the case of CC1=C(/C=C/C(C)=C/C=C/C(C)=C/C(=O)Oc2c(C)c(C)c3c(c2C)CC[C@@](C)(CCC[C@H](C)CCC[C@H](C)CCCC(C)C)O3)C(C)(C)CCC1, the “fluorescence, % of triamterene” value is reported as 0.0807%. In the case of CC(C)CCCC(C)NC(C)C (centres undefined), the “fluorescence, % of triamterene” value is reported as 0.0999%. For O=C(O)CCC/C=C\C[C@@H]1[C@@H](/C=C/[C@@H](O)COc2cccc(C(F)(F)F)c2)[C@H](O)C[C@@H]1O, the “fluorescence, % of triamterene” value was -0.159%. With O=C(O)COc1ccc(CCNS(=O)(=O)c2ccccc2)s1 the “fluorescence, % of triamterene” value was 0.0339%. For CO[C@H]1C[C@@H]2CC[C@@H](C)[C@@](O)(O2)C(=O)C(=O)N2CCCC[C@H]2C(=O)O[C@H]([C@H](C)C[C@@H]2CC[C@@H](OC(=O)C(C)(CO)CO)[C@H](OC)C2)CC(=O)[C@H](C)/C=C(\C)[C@@H](O)[C@@H](OC)C(=O)[C@H](C)C[C@H](C)/C=C/C=C/C=C/1C, the “fluorescence, % of triamterene” value was 0.0794%. For CC[C@H](C)CCCCC(=O)N[C@@H](CCN)C(=O)N[C@H](C(=O)N[C@@H](CCN)C(=O)N[C@H]1CCNC(=O)[C@@H]([C@H](C)O)NC(=O)[C@H](CCN)NC(=O)[C@H](CCN)NC(=O)[C@H](CC(C)C)NC(=O)[C@@H](CC(C)C)NC(=O)[C@H](CCN)NC1=O)[C@@H](C)O (X2-[Dab]T[Dab][Dab][Dab][dL]L[Dab][Dab][dT]; lactam 4-C), the “fluorescence, % of triamterene” value was -0.25% [at 18.6 µM]. With C#C[C@]1(O)CC[C@H]2[C@@H]3CCC4=CC(=O)CC[C@@H]4[C@H]3C(=C)C[C@@]21CC the “fluorescence, % of triamterene” value was -0.0161%. In the case of C=C1CC[C@H](O)CC1=C/C=C1\CCC[C@]2(C)[C@@H]([C@H](C)CCCC(C)(C)O)CC[C@@H]12, the “fluorescence, % of triamterene” value is reported as 0.358%. With CC(=O)Nc1c(I)c(C(=O)O)c(I)c(N(C)C(C)=O)c1I the “fluorescence, % of triamterene” value was 1.27%. For CC1(C)S[C@@H]2[C@H](NC(=O)[C@H](N)c3ccccc3)C(=O)N2[C@H]1C(=O)OCOC(=O)[C@@H]1N2C(=O)C[C@H]2S(=O)(=O)C1(C)C, the “fluorescence, % of triamterene” value was 0.619%. For CNC(C)CCC=C(C)C (centres undefined), the “fluorescence, % of triamterene” value was 0.0634%. For Cc1c(Cl)cccc1Nc1ncccc1C(=O)O, the “fluorescence, % of triamterene” value was 0.0751%. With CN(CCO)CC(O)Cn1cnc2c1c(=O)n(C)c(=O)n2C (centres undefined) (tested in a mixture with another compound) the “fluorescence, % of triamterene” value was 2.26%. In the case of CC[C@H](C)CCCCC(=O)N[C@@H](CCN)C(=O)N[C@H](C(=O)N[C@@H](CCN)C(=O)N[C@H]1CCNC(=O)[C@H]([C@@H](C)O)NC(=O)[C@H](CCN)NC(=O)[C@H](CCN)NC(=O)[C@H](CC(C)C)NC(=O)[C@@H](CC(C)C)NC(=O)[C@H](CCN)NC1=O)[C@@H](C)O (X2-[Dab]T[Dab][Dab][Dab][dL]L[Dab][Dab]T; lactam 4-C), the “fluorescence, % of triamterene” value is reported as -0.0414%. With CCCCCCCCCCCC(=O)OC[C@@H](O)C1OC[C@H](O)[C@H]1O (some centres undefined) the “fluorescence, % of triamterene” value was -0.0175%. With CCOc1ccc(N=Nc2ccc(N)cc2N)cc1 the “fluorescence, % of triamterene” value was -0.697%. With FCOC(C(F)(F)F)C(F)(F)F the “fluorescence, % of triamterene” value was -0.131%. With CCNC(=O)[C@@H]1CCCN1C(=O)[C@H](CCCN=C(N)N)NC(=O)[C@H](CC(C)C)NC(=O)[C@@H](Cc1c[nH]c2ccccc12)NC(=O)[C@H](Cc1ccc(O)cc1)NC(=O)[C@H](CO)NC(=O)[C@H](Cc1c[nH]c2ccccc12)NC(=O)[C@H](Cc1cnc[nH]1)NC(=O)[C@@H]1CCC(=O)N1 the “fluorescence, % of triamterene” value was 0.278%. With C[N@+]12CCCC[C@@H]1CCC(=C(c1cccs1)c1cccs1)C2 the “fluorescence, % of triamterene” value was 0.0512%. In the case of O=C(OC[C@H]1O[C@](O)(COC(=O)c2cccnc2)[C@@H](OC(=O)c2cccnc2)[C@@H]1OC(=O)c1cccnc1)c1cccnc1, the “fluorescence, % of triamterene” value is reported as 0.194%. In the case of COC(=O)CCC[N+](C)(C)C, the “fluorescence, % of triamterene” value is reported as -0.0181%. For CCCCCCCCCCCCCCCC(=O)OCC(COC(=O)CCCCCCCCCCCCCCC)OC(=O)CCCCCCCCCCCCCCC, the “fluorescence, % of triamterene” value was -0.0867%.

Source: PubChem BioAssay (Tox21)
% is scaled to controls: 0 for no effect and ±100 for the full control effect.
